Source: PubChem BioAssay AID720650 (Broad Institute, 2013)
Unmarked numbers belong to inactive results. Activity calls are given as the source filed them. No rule for the calls is given here.

experiment: C difficile toxins, biochemical counterscreen, UDPG substrate absence, confirmatory dose response (AID 720650); conditions: series mostly up to 19.5 µM; activity change, negative = inhibition: at the top concentration

Question: For `O=C(Cc1coc2cc(O)ccc12)NNC(=O)c1cccs1`, which AC50 is on record?
Answer: Its AC50 is over 39 µM.

Question: With `COc1ccc(-c2ccc3c(c2)[C@H]2[C@H](CCN2C(=O)CN2CCOCC2)[C@@H](CO)N3)cc1` as the compound, how does the AC50 read?
Answer: Its AC50 is 11 µM (active).

Question: Which “activity change, negative = inhibition” value does the source give for `COc1cccc(C(=O)C2CCCN(Cc3ccc(F)cc3)C2)c1` (stereo not drawn) here?
Answer: The value was 11.8%.

Question: With `CSc1ccc(/C=N/N2CCN(Cc3ccc(Cl)cc3)CC2)cc1` as the compound, how does the “activity change, negative = inhibition” value read?
Answer: Its value is -14.4%.

Question: For `Cc1cc(N2CCCC2=O)cc(C)c1S(=O)(=O)Nc1c(C)nn(C)c1C`, which “activity change, negative = inhibition” value is on record?
Answer: Its value is -5.53%.

Question: With `C=CCNc1n[nH]c(=S)s1` as the compound, how does the AC50 read?
Answer: The AC50 was over 39 µM.

Question: For `C[C@@H]1CN([C@@H](C)CO)S(=O)(=O)c2ccc(-c3ccncc3)cc2O[C@@H]1CN(C)Cc1ccc(Oc2ccccc2)cc1`, which “activity change, negative = inhibition” value is on record?
Answer: The value was -13.4%.

Question: Which “activity change, negative = inhibition” value does the source give for `COc1cccc(C(=O)OCC(=O)Nc2cc(C)on2)c1OC` here?
Answer: The value was -16.1%.

Question: Which AC50 does the source give for `Cc1n[nH]c(=O)nc1Nc1ccc(O)cc1` here?
Answer: Its AC50 is 11.8 µM (active).

Question: Which “activity change, negative = inhibition” value does the source give for `O=C(O)c1cc(S(=O)(=O)Nc2ccc3cn[nH]c3c2)ccc1Cl` here?
Answer: Its value is 11.7%.

Question: Which “activity change, negative = inhibition” value does the source give for `CCOC(=O)N1CCN=C1SCc1ccc(Cl)c(Cl)c1` here?
Answer: The value was -20.3%.

Question: Which AC50 does the source give for `COc1ccc(C(=O)Nc2ccccc2C(=O)O)cc1Cl` here?
Answer: Its AC50 is over 39 µM.

Question: For `O=C(CN1C(=O)CCC1=O)NNc1ccc2ccccc2c1`, which AC50 is on record?
Answer: The AC50 was < 0.16 µM (active).

Question: Which “activity change, negative = inhibition” value does the source give for `Cc1cnc(C(=O)OCC(=O)Nc2ccc(OCc3ccccc3)cc2)cn1` here?
Answer: Its value is 11.9%.

Question: For `O=CN(c1ccccc1)c1ccc2ccccc2c1`, which “activity change, negative = inhibition” value is on record?
Answer: The value was 8.32%.

Question: For `Cc1nc2ccccn2c1-c1ccnn1S(=O)(=O)c1ccc(F)cc1`, which “activity change, negative = inhibition” value is on record?
Answer: The value was -14.9%.

Question: With `COc1cc(NC(=O)CCc2nnc3ccc(N4CCC(C)CC4)nn23)cc(OC)c1` as the compound, how does the “activity change, negative = inhibition” value read?
Answer: The value was 15.7%.

Question: For `O=C(Nc1ccc(O)cc1)c1ccc2c(c1)C(=O)N(Cc1ccco1)C2=O`, which AC50 is on record?
Answer: Its AC50 is 9.58 µM (active).
